From PubChem BioAssay (EPA / NIEHS)
Values joined by “and” are separate entries in the source; they are usually repeats but may differ in a detail not shown here. Equal entries are not always repeated. Inconclusive results are not listed. Some compounds were tested as several samples or in several runs, with calls that do not always agree. Active and inactive are the calls of the source. How the source made its calls, unless noted: active means hit-call score of the fitted dose curve at least 0.9, where 1 is the maximum; inactive means score below 0.9.

Legend:
CD69, CD69 (gene 969) = experiment: BSK_LPS_CD69: BioMAP Diversity Plus: LPS Assay for CD69 Biomarker Activity (AID 2284303); details: primary human HUVEC with PBMC
In short: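 CD69 surface levels were read by ELISA after 24 h chemical treatment of an LPS-stimulated HUVEC plus PBMC co-culture; positive-direction fit against DMSO vehicle.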

IYD (gene 389434) = experiment: CCTE_GLTED_hIYD: CCTE's human Iodotyrosine Deiodinase (xIYD) Inhibition Assay, Great Lakes Toxicology and Ecology Division (GLTED) Lab (AID 2284317; active means hit-call score of the fitted dose curve at least 0.9, where 1 is the maximum;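 further: cell-free human IYD enzyme made in baculovirus insect cells; iodide freed from monoiodotyrosine measured by cerium arsenite color change at 420 nm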)
In short: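 Cell-free; baculovirus/insect-cell hIYD + MIT substrate + chemical, 3 h. Dowex column cleanup, then Ce4+/As3+ Sandell-Kolthoff read at A420 nm. Triplicate plates; normalized to 3-nitro-L-tyrosine (positive) and DMSO/NaOH (solvent).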

[1] = CCTE_Mundy_HCI_iCellGluta_NOG_NeuriteLength: CCTE's Neurite Outgrowth Assay in iCellGluta cells for Neurite Length, Mundy Lab (AID 2284318; active means hit-call score of the fitted dose curve at least 0.9, where 1 is the maximum)
In short: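 Automated high-content imaging of betaIII-tubulin (Alexa Fluor-488) and Hoechst-stained cells gave neurite length, normalized to the DMSO baseline.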

TTR (gene 7276) = experiment: CCTE_GLTED_hTTR_0.5uM: CCTE's human Transthyretin (hTTR) Inhibition Assay, with 0.5uM TTR, Great Lakes Toxicology and Ecology Division (GLTED) Lab (AID 2284320)
In short: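 Probe (ANSA) displacement from 0.5 uM human transthyretin was followed by fluorescence (ex 380, em 475) after a 2 h incubation with chemical. Activity was scored as signal loss and fitted positively relative to DMSO.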

[2] = CCTE_Mundy_HCI_iCellGluta_NOG_NeuronCount: CCTE's Neurite Outgrowth Assay in iCellGluta cells for Neuron Count, Mundy Lab (AID 2284340; active means hit-call score of the fitted dose curve at least 0.9, where 1 is the maximum;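 further: cells fixed about 48 h after compound addition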)
In short: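 Neuron count read by automated high-content imaging of Hoechst 33342 and betaIII-tubulin/Alexa Fluor-488 labelling in human iPSC glutamatergic neurons. Activity fitted relative to DMSO.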

[3] = CCTE_Mundy_HCI_iCellGluta_NOG_NeuriteCount: CCTE's Neurite Outgrowth Assay in iCellGluta cells for Neurite Count, Mundy Lab (AID 2284342; active means hit-call score of the fitted dose curve at least 0.9, where 1 is the maximum;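 further: chemical exposure about 48 hours starting 2 hours after plating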)
SERPINA7 (gene 6906) = experiment: CCTE_GLTED_hTBG: CCTE's human Thyroxine-binding Globulin (TBG) Inhibition Assay, Great Lakes Toxicology and Ecology Division (GLTED) Lab (AID 2284343; active means hit-call score of the fitted dose curve at least 0.9, where 1 is the maximum;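 further: active chemicals lower fluorescence versus DMSO baseline by displacing probe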)
In short: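 Fluorescence (ex 380/em 475) reports ANSA displaced from human TBG after a 2 h incubation with test chemical, without cells. Loss of signal indicates displacement, with DMSO serving as baseline.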

[4] = Tanguay_ZF_120hpf_MO24: Oregon State University Tanguay Lab 24 Hour Post-fertilization zebrafish Assay for Mortality (AID 2284389)
In short: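 Embryo death at 24 hpf was recorded as present or absent in Tropical 5D zebrafish, dechorionated at 4 hpf and dosed statically from 6 hpf (28C, 0.64% DMSO); 5 uM trimethyltin chloride served as positive control.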

[5] = CCTE_Deisenroth_5AR_NBTE_donor: CCTE's 5alpha-reductase NanoBRET Target Engagement Assay […], Deisenroth Lab (AID 2284319); details: actives raise or lower the signal
In short: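 SRD5A2-NanoLuc, HEK293T, 20 h expression. Chemical 10 nM - 29.9 uM, 8 conc, duplicate; 3 h preincubation + 2 h testosterone tracer. Nano-Glo substrate plus extracellular NanoLuc inhibitor; donor lum 460 nm. DMSO baseline, bidirectional fit.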

[6] = CCTE_Deisenroth_5AR_NBTE_acceptor: CCTE's 5alpha-reductase NanoBRET Target Engagement Assay - Autofluorescence Screen, Deisenroth Lab (AID 2284321); details: actives raise or lower the signal;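 further: compound fluorescence in the acceptor channel under 460 nm excitation flags autofluorescence artifacts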
In short: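 Autofluorescence counter-screen: chemicals at an assumed nominal 100 uM in DMSO were scanned in three independent runs with 460 nm excitation. Gain or loss of acceptor signal was fitted bidirectionally against DMSO.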

SRD5A2 (gene 6716) = experiment: CCTE_Deisenroth_5AR_NBTE_ratio: CCTE's 5alpha-reductase NanoBRET Target Engagement Assay - Ratio, Deisenroth Lab (AID 2284322); details: actives raise or lower the signal
In short: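 SRD5A2-NanoLuc HEK293T; cmpd 10 nM-29.9 uM, 3 h preinc + testosterone tracer 2 h; NanoBRET ratio 650/460; bidirectional fit vs DMSO.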

[7] = IUF_NPC5_oligodendrocyte_differentiation_120hr: Leibniz Research Institute for Environmental Medicine (IUF) 120-hour Oligodendrocyte Differentiation Assay (NPC5) (AID 2284304; active means hit-call score of the fitted dose curve at least 0.9, where 1 is the maximum;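 further: primary human fetal neural progenitor spheres plated to migrate and differentiate; share of O4-positive cells among Hoechst nuclei found by CNN image analysis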)
In short: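 Human fetal neural progenitor spheres (0.3 mm) plated on poly-D-lysine/laminin in N2 differentiation medium and exposed for 120 h at 7 concentrations, with half-medium renewal at day 3. O4-positive cells identified by CNN, expressed as percent of Hoechst nuclei.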

[8] = IUF_NPC4_neurite_area_120hr: Leibniz Research Institute for Environmental Medicine (IUF) 120-hour Neuronal Morphology Assay for Neurite Area (NPC4) (AID 2284305; active means hit-call score of the fitted dose curve at least 0.9, where 1 is the maximum)
In short: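 Endpoint at 120 h: automated imaging of TUBB3/Hoechst-stained differentiating human neural progenitor spheres, neurite area per neuron from skeletonization. DMSO solvent control, not above 0.1%, set the baseline; medium was half-replaced on day 3.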

[9] = IUF_NPC2-5_cytotoxicity_72hr: Cytotoxicity Assessment at 72 hours in the Leibniz Research Institute for Environmental Medicine (IUF) Neural Progenitor Cell Migration and Differentiation Assay for Cytotoxicity (NPC2-5) (AID 2284306; active means hit-call score of the fitted dose curve at least 0.9, where 1 is the maximum;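 further: LDH release into supernatant measured by resorufin fluorescence marking membrane damage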)
In short: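 Primary human neural progenitor spheres migrate and differentiate on laminin. Compound is present from the start of differentiation, with DMSO kept at or below 0.1%. At 72 h, supernatant LDH is quantified fluorometrically, with values fitted in the positive direction.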

[10] = IUF_NPC2-5_cytotoxicity_120hr: Cytotoxicity Assessment at 120 hours in the Leibniz Research Institute for Environmental Medicine (IUF) Neural Progenitor Cell Migration and Differentiation Assay (NPC2-5) (AID 2284307; active means hit-call score of the fitted dose curve at least 0.9, where 1 is the maximum)
In short: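 Human fetal (GW 16-19) neural progenitor spheres (0.3 mm) plated on poly-D-lysine/laminin in N2 differentiation medium, exposed 120 h with half-medium renewal at day 3; 7 concentrations plus solvent control, DMSO ≤0.1%. LDH release in supernatant read by resorufin fluorescence.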

[11] = IUF_NPC2-5_cell_number_120hr: Cell Number Assessment at 120 hours in the Leibniz Research Institute for Environmental Medicine (IUF) Neural Progenitor Cell Migration and Differentiation Assay (NPC2-5) (AID 2284308);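 further: count of Hoechst-stained nuclei in migration zone around plated human neural progenitor spheres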
In short: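 Human fetal neural progenitor spheres (0.3 mm) plated on poly-D-lysine/laminin in N2 differentiation medium, exposed five days across 7 concentrations with half-medium refresh at day 3. Hoechst-positive nuclei counted in migration area at 120 h, relative to DMSO.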

[12] = IUF_NPC2-5_viability_120hr: Viability Assessment at 120 hours in the Leibniz Research Institute for Environmental Medicine (IUF) Neural Progenitor Cell Migration and Differentiation Assay (NPC2-5) (AID 2284312)
In short: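 Human fetal (GW 16-19) neural progenitor spheres of 0.3 mm were plated on poly-D-lysine/laminin in N2 differentiation medium and exposed from day 0 for 120 h, with half-medium refresh at day 3. Viability was read as alamar blue resazurin-to-resorufin fluorescence against DMSO.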

[13] = IUF_NPC1_cytotoxicity_72hr: Cytotoxicity Assessment at 72 hours in the Leibniz Research Institute for Environmental Medicine (IUF) Neural Progenitor Cell Proliferation Assay (NPC1) (AID 2284332; active means hit-call score of the fitted dose curve at least 0.9, where 1 is the maximum;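 further: rising LDH signal means more cytotoxicity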)
In short: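 LDH in supernatant, resazurin→resorufin fluorescence (RFU), 72 h exposure, no re-dosing. Cells: primary hNPC spheres, one per well, EGF+FGF medium, 37C/5% CO2, pH 7.2-7.6. Fit: positive direction vs baseline and dynamic range.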

[14] = Tanguay_ZF_120hpf_DP24: Oregon State University Tanguay Lab 24 Hour Post-fertilization zebrafish Assay for Delayed Development (AID 2284390)
In short: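 Scored at 24 hpf as a binary present/absent call of delayed development by brightfield, with dead embryos not assessed. Embryos (5D wild type, chorion removed with pronase at 4 hpf) dosed statically from 6 hpf at 28 C in 0.64% DMSO.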

With `O=C(O)C(F)(F)C(F)(F)C(F)(F)C(F)(F)C(F)(F)C(F)(F)C(F)(F)C(F)(F)Cl` the AC50 (CD69, CD69 (gene 969)) was 35.5 µM (active) and 40.7 µM (active), the AC50 (IYD (gene 389434)) was 74.4 µM (active) and the outcome [1] was “inactive”. The AC50 (TTR (gene 7276)) was 0.252 µM (active), the outcome [2] was “inactive” and the outcome [3] was “inactive”. For the same compound, the AC50 (SERPINA7 (gene 6906)) was 62.6 µM (active) and the outcome [4] was “inactive”.
With `CCCCC(CC)COP(=O)(O)OCC(CC)CCCC` (stereo not given) the AC50 (CD69, CD69 (gene 969)) was 987 nM (active), the outcome (CD69, CD69 (gene 969)) was “inactive” and the AC50 (IYD (gene 389434)) was 100 µM (active). The AC50 (SERPINA7 (gene 6906)) was 2.42 µM (active).
With `O=C(Cl)C(F)(F)C(F)(F)C(F)(F)C(F)(F)C(F)(F)C(F)(F)C(F)(F)C(F)(F)F` the AC50 (CD69, CD69 (gene 969)) was 18.1 µM (active) and 22.1 µM (active), the outcome (CD69, CD69 (gene 969)) was “inactive” and the AC50 (IYD (gene 389434)) was 139 µM (active). For the same compound, the AC50 (TTR (gene 7276)) was 0.491 µM (active) and the AC50 (SERPINA7 (gene 6906)) was 14.9 µM (active).
In the case of `O=C(OCCOCCOCCOC(=O)c1ccccc1)c1ccccc1`, the outcome [5] is reported as “inactive”, the outcome [6] is reported as “inactive” and the outcome (SRD5A2 (gene 6716)) is reported as “inactive”.
With `CC(CCl)OP(=O)(OC(C)CCl)OC(C)CCl` (stereo not given) the AC50 [7] was 5.43 µM (active), the outcome [8] was “inactive” and the outcome [9] was “inactive”. The outcome [10] was “inactive”, the outcome [11] was “inactive” and the outcome [12] was “inactive”. For the same compound, the outcome [1] was “inactive”, the outcome [13] was “inactive” and the outcome [2] was “inactive”. The outcome [3] was “inactive”.
For `FC(F)(F)C(F)(F)C(F)(F)N(C(F)(F)C(F)(F)C(F)(F)F)C(F)(F)C(F)(F)C(F)(F)F`, the outcome (CD69, CD69 (gene 969)) was “inactive” and the outcome [4] was “inactive”.
For `C=CC(=O)OCC(F)(F)C(F)(F)C(F)(F)C(F)(F)C(F)(F)C(F)(F)C(F)(F)F`, the outcome (CD69, CD69 (gene 969)) was “inactive”, the outcome [4] was “inactive” and the outcome [14] was “inactive”.
With `COC(=O)CCC(F)(F)C(F)(F)C(F)(F)C(F)(F)F` the outcome (CD69, CD69 (gene 969)) was “inactive”, the AC50 (TTR (gene 7276)) was 53.4 µM (active) and the outcome [4] was “inactive”.
For `C=C(C)C(=O)OCC(F)(F)C(F)(F)C(F)(F)C(F)(F)C(F)(F)C(F)(F)C(F)(F)F`, the outcome (CD69, CD69 (gene 969)) was “inactive” and the outcome [4] was “inactive”.
